Test systems include EKVX NSCLC; SN12C renal; UO-31 renal; TK-10 renal; ACHN renal; CCRF-CEM leukemia; MOLT-4 leukemia; SR leukemia; RPMI-8226 leukemia; OVCAR-8 ovarian; OVCAR-5 ovarian; OVCAR-4 ovarian; SK-OV-3 ovarian; IGROV1 ovarian; HS 578T breast; NCI/ADR-RES ovarian; T-47D breast; CAKI-1 renal; A498 renal; OVCAR-3 ovarian.
Holding throughout (assay): NCI-60 one-dose screen, 48 h (100 = growth as untreated, 0 = no growth, -100 = all killed)
Common to all, as to settings: 10 µM unless noted

The results in this text go back to PubChem BioAssay (NCI).

This is part of a sample that, as a whole, favours compounds with a hit. Of some 83,000 tested, about 20% had one in any assay.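 Testing used 96-well plates and a 48-hour single-concentration exposure. Example: -40 means 40% of the starting cells died.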 A number with no mark means an inactive call. Activity calls are given as the source filed them. How the source made its calls: active means growth percent below 10; inactive means the rest.

As for `COc1ccc(C(=O)/C=C/c2ccc(OCc3ccc(C)cc3)c(OC)c2)cc1OC`, the growth in the test with EKVX NSCLC was 61.4%; in the test with SN12C renal, 75.9%; in the test with UO-31 renal, 58.6%; with TK-10 renal, 117%; with ACHN renal it was 75.8%; with CCRF-CEM leukemia, 32.2%. The growth in the test on MOLT-4 leukemia was 29.4%; in the test on SR leukemia it was 9.97% (active); in the test on RPMI-8226 leukemia, 8.56% (active); with OVCAR-8 ovarian it was 49.1%; in the test on OVCAR-5 ovarian it was 95.4%; in the test with OVCAR-4 ovarian, 60.9%. Further, the growth is 100% in the test with SK-OV-3 ovarian; 84% in the test with IGROV1 ovarian; 91.4% with HS 578T breast; 53.7% in the test with NCI/ADR-RES ovarian; 45.6% in the test with T-47D breast.

As to `C=CCSc1ccc2c(c1)C(N1CCNCC1)=Nc1ccccc1O2`, the growth in the test on EKVX NSCLC was 79.7% [8.25 µM]; with SN12C renal, 77.3% [8.25 µM]; in the test on UO-31 renal, 62.1% [8.25 µM]; in the test on TK-10 renal, 85% [8.25 µM]; with CAKI-1 renal, 58.8% [8.25 µM]; in the test on A498 renal, 75.1% [8.25 µM]. Moreover, the growth with CCRF-CEM leukemia is 66.6% [8.25 µM]; in the test on MOLT-4 leukemia, 49.9% [8.25 µM]; in the test on SR leukemia, 14.4% [8.25 µM]; with RPMI-8226 leukemia, 63.2% [8.25 µM]; in the test on OVCAR-8 ovarian, 92.5% [8.25 µM]; in the test on OVCAR-5 ovarian, 85.4% [8.25 µM]. For the same molecule, the growth was 83.1% [8.25 µM] in the test with OVCAR-4 ovarian; 88.2% [8.25 µM] in the test on SK-OV-3 ovarian; 63.1% [8.25 µM] in the test on IGROV1 ovarian; 72.1% [8.25 µM] in the test on HS 578T breast; 87.9% [8.25 µM] with NCI/ADR-RES ovarian; 71.3% [8.25 µM] with T-47D breast.

`CCCC(=O)NC(c1ccc(N(CC)CC)cc1)c1cc(C)c2cccnc2c1O` (stereo not given): the growth with EKVX NSCLC was 19.2%; in the test with SN12C renal it was 26.6%; in the test on UO-31 renal it was 3.42% (active); in the test on TK-10 renal it was 31.6%; with CAKI-1 renal it was 18.7%; with CCRF-CEM leukemia, 6.15% (active). Besides, the growth is 8.44% (active) with MOLT-4 leukemia; 5.57% (active) with SR leukemia; 22.6% with RPMI-8226 leukemia; 20.5% in the test on OVCAR-8 ovarian; 58% with OVCAR-5 ovarian; 40.3% in the test on OVCAR-4 ovarian. The growth was 42% with SK-OV-3 ovarian; 14.1% in the test on IGROV1 ovarian; 18.6% in the test on OVCAR-3 ovarian; 50% in the test with HS 578T breast; 6.31% (active) with NCI/ADR-RES ovarian; 26.3% with T-47D breast.

Take `O=C(Oc1ccc2ccc(=O)oc2c1)c1ccc(Cl)cc1`: the growth was 99.2% in the test on EKVX NSCLC; 98.7% in the test with SN12C renal; 86.7% in the test on UO-31 renal; 125% in the test with TK-10 renal; 106% in the test with ACHN renal; 103% in the test with CCRF-CEM leukemia. Also, the growth was 106% in the test with MOLT-4 leukemia; 96.6% in the test with SR leukemia; 109% with RPMI-8226 leukemia; 105% with OVCAR-8 ovarian; 110% in the test with OVCAR-5 ovarian; 119% in the test on OVCAR-4 ovarian. In addition, the growth in the test with IGROV1 ovarian was 104%; in the test on HS 578T breast, 103%; with NCI/ADR-RES ovarian, 101%; in the test on T-47D breast it was 105%.

`NS(=O)(=O)c1cccc(Nc2nc(SCC(=O)c3ccc(Br)cc3)nc3ccccc23)c1`: the growth was 64.8% in the test on EKVX NSCLC; 74.9% in the test on SN12C renal; 59.6% with UO-31 renal; 124% with TK-10 renal; 28% in the test with ACHN renal; 68.6% with CCRF-CEM leukemia. Further, the growth with MOLT-4 leukemia is 44%; with SR leukemia, 37.1%; with RPMI-8226 leukemia, 46.1%; with OVCAR-8 ovarian it was 39.5%; in the test with OVCAR-5 ovarian it was 115%; in the test with OVCAR-4 ovarian, 43.6%. Further, the growth in the test on SK-OV-3 ovarian is 90.1%; in the test with IGROV1 ovarian, 85.4%; in the test on OVCAR-3 ovarian it was 44%; in the test on HS 578T breast, 59.6%; with NCI/ADR-RES ovarian it was 82.8%; in the test with T-47D breast, 31.9%.

`CS(=O)(=O)c1ccc(-n2cc(/C=C/C(=O)c3ccc(NC(=O)CO[N+](=O)[O-])cc3)c(-c3ccc(Cl)cc3)n2)cc1`: the growth was 90.5% in the test on EKVX NSCLC; 88% with SN12C renal; 115% in the test with UO-31 renal; 111% in the test on TK-10 renal; 109% in the test with CAKI-1 renal; 117% with A498 renal. Also, the growth is 107% in the test on CCRF-CEM leukemia; 119% with MOLT-4 leukemia; 113% in the test with SR leukemia; 108% with RPMI-8226 leukemia; 92.5% with OVCAR-8 ovarian; 97.7% with OVCAR-5 ovarian. The growth with OVCAR-4 ovarian is 114%; in the test on IGROV1 ovarian, 94.4%; in the test on OVCAR-3 ovarian, 111%; with HS 578T breast it was 83.6%; with NCI/ADR-RES ovarian it was 94.4%; with T-47D breast, 104%.

Take `COc1cc2cc(Oc3ccc(NC(=O)c4cccc(C(F)(F)F)c4)cc3)c(C)nc2cc1OCCN1CCCCC1`: the growth is 93.2% with EKVX NSCLC; 76.2% in the test on SN12C renal; 69.3% in the test on UO-31 renal; 143% in the test with TK-10 renal; 57.4% with CAKI-1 renal; 78.6% in the test on A498 renal. Moreover, the growth with CCRF-CEM leukemia is 6.44% (active); in the test with MOLT-4 leukemia, 1.53% (active); with SR leukemia, -40.6% (active); in the test on RPMI-8226 leukemia, -10.4% (active); in the test on OVCAR-8 ovarian, 62.6%; in the test with OVCAR-5 ovarian it was 98.7%. Moreover, the growth in the test on OVCAR-4 ovarian was 68.1%; in the test on IGROV1 ovarian it was 81.5%; with HS 578T breast it was 70%; in the test with NCI/ADR-RES ovarian, 75.4%; with T-47D breast it was -25.8% (active).

As to `CN(C)c1ccc(/C=C2\Cc3c(F)ccc(Br)c3C2=O)cc1`, the growth with EKVX NSCLC was 80.5%; with SN12C renal, 98.2%; with UO-31 renal, 77%; in the test on TK-10 renal, 140%; in the test with ACHN renal, 84.8%; in the test on CCRF-CEM leukemia it was 94.2%. Further, the growth in the test on MOLT-4 leukemia was 97.7%; in the test on SR leukemia, 76%; in the test with RPMI-8226 leukemia it was 93.1%; in the test with OVCAR-8 ovarian it was 96.5%; with OVCAR-5 ovarian, 107%; in the test on OVCAR-4 ovarian it was 35.9%. Also, the growth in the test on SK-OV-3 ovarian is 97.7%; in the test on IGROV1 ovarian, 56.5%; with OVCAR-3 ovarian, 101%; in the test on HS 578T breast, 92.2%; in the test on NCI/ADR-RES ovarian, 91%; with T-47D breast, 54.2%.
